LMNA splice mod = qHTS Assay for Modulators of Lamin A Splicing; HeLa LMNA splicing GFP/RFP minigene ratio, 48 h; Potency, µM (top dose mostly 46.1 µM), without a hit: top-dose ratio change, negative = inhibition, usual class: inhibitors; hit rate 0.01% among 200,000; active = well fitted inhibition curve with a large enough effect in the signal ratio, with a control signal flat, not every such curve was filed as active; inconclusive = small, poorly fitted or top-dose-only effect, or effect the other way, or a change in a side signal; the % refers to the signal ratio; note: potency is the fitted concentration of half-maximal effect; % is set by controls: 0 for no effect and ±100 for the full control effect
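S3 HeLa stable clones carrying a lamin A-EGFP splicing minigene plus DsRed2 were seeded at 600 cells/well in Opti-MEM with 2% FBS, pin-dosed and incubated 48 h at 37°C. Acumen cytometry (488 nm) gave the GFP/RFP total-intensity ratio.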
JMJD2E inh = qHTS Assay for Inhibitors of Human Jumonji Domain Containing 2E (JMJD2E). JMJD2E catalytic domain, FDH-coupled NADH fluorescence (FDH is formaldehyde dehydrogenase). Potency, µM (series often up to 57.1 µM), without a hit: at the top dose activity change, negative = inhibition, hits mostly inhibitors. hit rate 1.6% among 230,000. AID 2147, 2009; active = well fitted inhibition curve with a large enough effect, not every such curve was filed as active; inconclusive = small, poorly fitted or top-dose-only effect, or another doubt; inactive = no such curve, though single readings can be large or run the other way;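 note: potency is the fitted concentration of half-maximal effect; 0% = wells with enzyme and -100% = buffer wells without enzyme; nearly all actives have a fitted effect of over 50% in size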
Sfp inh = qHTS Assay for Inhibitors of Bacillus subtilis Sfp phosphopantetheinyl transferase (PPTase); 4'-phosphopantetheinyl transferase ffp (Bacillus subtilis), Q9F4F7; Biochemical Sfp PPTase activity, qHTS; Potency, µM, for inactives: largest response in the series, negative = inhibition, hits mostly inhibitors; hit rate 3.5% among 310,000; AID 1490, 2009;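 note: the enzyme is Sfp with the accession as filed and its product quenches rhodamine fluorescence; potency is the fitted concentration of half-maximal effect; 0% = enzyme reaction without inhibitor and -100% = no enzyme wells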
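Sfp 15 nM + cpd, 15 min RT; start w/ rhodamine-CoA 5 uM, BHQ-2-YbbR 12.5 uM (final); 50 mM Hepes pH 7.6, 10 mM MgCl2, 0.01% NP-40, 0.01% BSA; read 525/598 nm at 0 and 30 min.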
G9a inh = qHTS Assay for Inhibitors of Histone Lysine Methyltransferase G9a | hit rate 8.8% among 350,000 | Potency, µM (highest dose often 102 µM), for the others: at the highest dose activity, negative = inhibition, usual class: inhibitors | Histone-lysine N-methyltransferase EHMT2 (Homo sapiens), Q96KQ7 | G9a H3K9 monomethylation, AlphaScreen, 2 h; note: potency is the fitted concentration of half-maximal effect; % is set by controls: 0 for no effect and ±100 for the full control effect; nearly all actives have a fitted effect of over 75% in size
Target sequence (Q96KQ7 913-1193 limits assumed): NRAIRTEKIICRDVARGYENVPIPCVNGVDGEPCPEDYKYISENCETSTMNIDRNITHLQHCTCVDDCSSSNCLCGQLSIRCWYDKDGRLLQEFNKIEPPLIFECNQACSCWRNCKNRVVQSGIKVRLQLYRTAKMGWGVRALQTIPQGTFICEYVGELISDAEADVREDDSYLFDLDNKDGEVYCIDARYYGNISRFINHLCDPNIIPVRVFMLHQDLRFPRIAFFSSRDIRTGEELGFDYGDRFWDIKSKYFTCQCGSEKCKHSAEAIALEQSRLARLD
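Chemiluminescent proximity detection of H3K9 monomethylation, read after 10 min bead incubation in the dark. Reaction: 20 nM G9a, 500 nM biotin-H3K9 peptide, 20 uM SAM cofactor, 2 h, room temperature, following 15 min enzyme-compound preincubation.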
ALDH1A1 block = qHTS Assay for Inhibitors of Aldehyde Dehydrogenase 1 (ALDH1A1); Potency, µM (doses to about 75.3 µM), inactives show at the highest dose activity, negative = inhibition, usual class: inhibitors; Aldehyde dehydrogenase 1A1 (Homo sapiens), P00352; hit rate 7.3% among 220,000; Purified ALDH1A1, NADH fluorescence, propionaldehyde substrate; active = well fitted inhibition curve with a large enough effect, not every such curve was filed as active; inconclusive = small, poorly fitted or top-dose-only effect, or another doubt; inactive = no such curve, though single readings can be large or run the other way;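 note: potency is the fitted concentration of half-maximal effect; plate controls were no enzyme wells and a reference inhibitor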
Target sequence (P00352 whole entry, looked up): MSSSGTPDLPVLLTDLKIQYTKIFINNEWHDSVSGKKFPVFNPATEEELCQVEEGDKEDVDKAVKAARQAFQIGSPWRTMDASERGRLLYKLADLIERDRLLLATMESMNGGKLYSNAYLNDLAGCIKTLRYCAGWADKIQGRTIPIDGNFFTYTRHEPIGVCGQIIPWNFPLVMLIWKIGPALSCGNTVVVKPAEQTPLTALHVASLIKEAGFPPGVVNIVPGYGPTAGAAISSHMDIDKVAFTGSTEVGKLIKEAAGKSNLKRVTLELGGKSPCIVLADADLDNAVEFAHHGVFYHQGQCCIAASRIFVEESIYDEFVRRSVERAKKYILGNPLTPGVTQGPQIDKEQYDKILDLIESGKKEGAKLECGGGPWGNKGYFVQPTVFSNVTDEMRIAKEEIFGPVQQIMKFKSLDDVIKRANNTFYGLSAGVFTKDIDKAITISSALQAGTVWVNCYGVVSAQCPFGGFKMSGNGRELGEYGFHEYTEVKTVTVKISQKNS
miR-21 act = qHTS Assay for Modulators of miRNAs and/orActivators of miR-21; Potency, µM (doses to about 38.3 µM), without a hit: at the top dose activity change, positive = activation, usual class: activators; HeLa miR-21 FLuc reporter, luciferase, 48 h; AID 2288, 2010; 340,000 tested, under 10 active;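 note: % of control where 0% means no effect; miR-21 action dims this reporter so a rising signal means less miR-21 action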
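HeLa cells endogenously expressing miR-21, stably carrying CMV-driven firefly luciferase with a downstream miR-21 binding site, 2000 cells/well. Titrations up to approximately 40 uM, 48 hours; luciferase luminescence read.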
* marks the source's active call; other numbers are inactive results; ? = inconclusive; / = no result given; ! = not confirmed by another sample; [ ] = another dose, or the depositor's remark. Sampled rows, rich in hits. Any-hit rate of the full collection: about 13%. Unless noted, calls come from the whole dose curve; as a rule, active = well fitted curve in the direction sought with a large enough effect; inconclusive = small, poorly fitted or top-dose-only effect, or another doubt; inactive = no such curve, though single readings can be large; an effect the other way counts as inactive or inconclusive.

SMILES | LMNA splice mod | JMJD2E inh | Sfp inh | G9a inh | ALDH1A1 block | miR-21 act
Cc1ccc(OC(=O)COc2ccccc2)c(-n2nc3ccccc3n2)c1 | 8% | ? | ? | 74% | ? | -56%
Cc1cccnc1NC(=O)Nc1cccc2ccccc12 | 16% | ? | 4% | 7.1µM* | ? | -1%
COC(=O)c1cn(CC(=O)N2CCCCCC2)c2ccccc12 | -12% | 0% | 1% | 0%[59 µM] | 10% | -11%
Cc1ccc2c(c1)=C(c1sc(N(C)c3ccc(O)cc3)nc1O)C(=O)N=2 | / | / | 2% | 45µM* | / | -11%
Cc1ccccc1CN1CCN(C(=O)c2cccc3ccccc23)CC1 | / | / | -28% | 20µM* | / | -1%
CC(NCc1cc(Br)ccc1OCC(N)=O)C12CC3CC(CC(C3)C1)C2 (stereo not drawn) | / | / | 7% | 25%[0.501 µM] | / | 15%
C/C(=N\NC(=O)c1ccc(Br)o1)c1cc2c(cc1NC(=O)CCC(=O)O)OCO2 | / | / | 45µM* | 3.2µM* | / | -13%
Cc1cc(=O)[nH]c(SCCOc2ccc(OC(C)C)cc2)n1 | ? | -3% | 13% | 14µM* | ? | -12%
Cc1ccc(C(=O)NC(NC(=S)Nc2ccc(S(N)(=O)=O)cc2)C(Cl)(Cl)Cl)cc1 (stereo not drawn) | ? | -1% | 1% | ? | 2% | -3%
Cc1nn(CCCC(=O)NCCc2ccc(Cl)cc2)c(=O)c2c1sc1ccccc12 | / | / | / | 6.3µM* | / | -62%
C/C(=N\NS(=O)(=O)c1ccc(C)c([N+](=O)[O-])c1)c1cccs1 | -12%[46 µM] | -6% | -12% | 32µM* | 32µM* | -9%
CCn1c(C)cc(/C=C2\NC(=O)N(Cc3ccc(Cl)cc3)C2=O)c1C | 7% | ? | 1% | 0% | ? | 1%
CC1CCN(CC(=O)Nc2ccccc2-c2ccccc2)CC1 | -7% | 1% | 9% | 0%[59 µM] | ? | -2%
CO/N=C(/C(=O)NC1C(=O)N2C(C(=O)O)=C(CSc3nc(=O)c(O)nn3C)CSC12)c1csc(N)n1 (stereo not drawn) | / | -17% | 50µM*! | 1%[2.33 µM] | -2% | /
COc1cccc(NC(=O)CSc2nc3cc(OC)c(OC)cc3c3nc(-c4ccccc4)nn23)c1 | / | / | / | ? | / | -3%
OCCC1CN(C2CCN(c3ccccc3)CC2)CCN1Cc1ccc(F)c(F)c1 (stereo not drawn) | / | 4% | -1% | ? | -2% | -6%
CCSc1nc2ccccc2n1CC(N)=O | -12% | 17% | 9% | 6%[59 µM] | -2% | -5%
O=c1cc(O)c2sc3nc(C(F)(F)F)c4c(c3c2[nH]1)CCCCC4 | ? | -17% | -24% | -37% | -1% | -18%
Cc1nn(-c2ccccc2)c2c1cc1c(=O)n(C)c(=O)nc-1n2-c1cccc(Cl)c1 | / | / | / | 8%[59 µM] | / | -10%
O=c1[nH]c(=O)n([C@@H]2C[C@H](O)[C@H](CO)O2)cc1C(F)(F)F | ? | 5%[25.5 µM] | 33% | 19%[21.5 µM] | 5%[20.9 µM] | /
Cc1cccc2sc(NNC(=O)C3COc4ccccc4O3)nc12 (stereo not drawn) | ? | ? | 32µM* | 18µM* | -4% | -16%
CCOC(=O)/C(=N/Nc1ccccc1)c1csc(Nc2ccccc2)n1 | 0% | -10% | 14% | ? | 9% | -9%
O=C(NCc1ccccn1)C(=O)N/N=C/c1ccccc1O | / | 6.3µM* | 4% | 48%[59 µM] | / | 0%
COc1ccc(NC(=O)CSc2nnnn2C)c([N+](=O)[O-])c1 | / | 5% | 11% | -37% | 28µM* | 6%
O=C(NC(=S)Nc1cc([N+](=O)[O-])ccc1O)c1cccnc1 | / | -1% | -63% | 11µM* | 10µM* | -12%
SMILES | LMNA splice mod | JMJD2E inh | Sfp inh | G9a inh | ALDH1A1 block | miR-21 act
CC(=O)c1cccc(NC(=O)c2ccc3nc(Cc4ccccc4)oc3c2)c1 | ? | / | / | 3%[59 µM] | / | 21%
CC(C)CCNC(=O)c1ccc2nc(Cc3ccccc3)oc2c1 | -10%[46 µM] | / | / | -3%[59 µM] | / | -13%
O=C(NC(Cc1c[nH]c2ccccc12)C(=O)N/N=C/c1cccnc1)c1cccs1 (stereo not drawn) | / | -3% | -6% | -11%[59 µM] | -5% | 14%
Cc1ccc(-c2cc(NC(=O)c3ccccc3Cl)on2)cc1 | / | / | / | 1%[59 µM] | / | -62%
CCOC(=O)c1c(-c2ccccc2)oc2ccc(N(C(C)=O)S(=O)(=O)c3ccc(C)cc3)cc12 | / | / | / | 6%[59 µM] | / | 5%
N[C@@H](CSC1(c2ccc(Cl)cc2)c2ccccc2-c2ccccc21)C(=O)O | / | / | / | / | 9%[13.5 µM] | /
Cc1ccc(NC(=S)NNc2ccc([N+](=O)[O-])cc2S(=O)(=O)Nc2ccccc2C(=O)O)cc1C | 1% | ? | 40µM* | 11µM* | ? | 0%
O=C(CSc1ccccc1C(=O)NCc1ccccc1)NC1CCCCCCC1 | -14% | 0% | -17% | 10µM* | -10% | -2%
O=[N+]([O-])c1ccc(N/N=C\c2cccn2-c2ccccc2)nc1 | 30% | -2% | ? | ? | -5% | -12%
CCOc1ccc(NC(=O)CCCn2c(C)c3cnn(-c4ccccc4)c(=O)c3c2C)cc1 | / | / | / | 43%[59 µM] | / | -1%
CCOC(=O)C(C)Sc1nnc(Cn2c(=O)sc3ccccc32)n1-c1ccccc1 (stereo not drawn) | 1% | 0% | 79µM* | ? | -7% | -6%
Cn1c(CO)cnc1SCC(=O)c1ccc(Cl)cc1 | ? | 1% | -2% | -24% | 22µM* | -12%
COCCCNC(=S)N/N=C/c1ccccc1O | ? | 28µM* | 10% | / | ? | -28%
COc1cc(OC)cc(C(=O)NNC(=S)NC2CC2)c1 | / | -1% | 26% | 56µM* | 8% | -5%
[O-]c1c[n+](-c2ccccc2)no1 | / | -3% | 1% | 5µM* | / | -7%
Cc1cccc(N2CCN(C(=O)C3CCN(S(=O)(=O)c4cccs4)CC3)CC2)c1C | / | / | / | 6%[59 µM] | / | 2%
CC(C)N1CCc2c(sc(NC(=O)c3ccc4ccccc4c3)c2C(N)=O)C1 | / | / | -13% | 22% | / | -5%

Screening results from PubChem.
